# JMJD2E inh: JMJD2E (human) inhibition; JMJD2E catalytic domain, FDH-coupled NADH fluorescence (FDH is formaldehyde dehydrogenase); actives 1.6% (n = 230,000); AID 2147; Potency, µM (highest dose often 57.1 µM), for the others: at the highest dose activity change, negative = inhibition, usual class: inhibitors;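 also: 0% = wells with enzyme and -100% = buffer wells without enzyme; nearly all actives have a fitted effect of over 50% in size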
# Target sequence (B2RXH2 1-337 limits assumed): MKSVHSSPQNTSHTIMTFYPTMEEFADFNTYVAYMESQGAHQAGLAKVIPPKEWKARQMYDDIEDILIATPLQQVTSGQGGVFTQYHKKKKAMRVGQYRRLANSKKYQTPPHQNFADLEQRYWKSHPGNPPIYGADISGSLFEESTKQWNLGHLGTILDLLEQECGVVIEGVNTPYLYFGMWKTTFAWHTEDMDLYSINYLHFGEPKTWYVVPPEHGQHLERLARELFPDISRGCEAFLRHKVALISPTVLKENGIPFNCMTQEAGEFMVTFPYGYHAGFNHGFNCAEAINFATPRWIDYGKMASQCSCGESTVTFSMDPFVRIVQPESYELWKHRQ
# HPGD block: blocks human HPGD enzyme activity | P15428 | actives 4.3% (n = 150,000) | purified HPGD, NADH fluorescence kinetic, PGE2 substrate | Potency, µM, for the others: at the highest dose activity change, negative = inhibition, actives largely listed as inhibitors; also: % is scaled to controls: 0 for no effect and ±100 for the full control effect
#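 20 nM HPGD preincubated 15 min at room temperature with compound in 50 mM Tris-HCl pH 8, 0.01% Tween 20. Started with 1 mM NAD+ and 30 uM prostaglandin E2; NADH fluorescence (360/450 nm) read 5 times over 30-s intervals, last minus first.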
# Lamin A splicing: modulators of lamin A splicing; HeLa LMNA splicing GFP/RFP minigene ratio, 48 h; actives 0.01% (n = 200,000); AID 1487; Potency, µM (doses to about 46.1 µM), for the others: at the highest dose ratio change, negative = inhibition, most hits filed as inhibitors; active = well fitted inhibition curve with a large enough effect in the signal ratio, with a control signal flat, not every such curve was filed as active; inconclusive = small, poorly fitted or top-dose-only effect, or effect the other way, or a change in a side signal; the % refers to the signal ratio; also: % is scaled to controls: 0 for no effect and ±100 for the full control effect
#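 S3 HeLa stable clones carrying a lamin A-EGFP splicing minigene plus DsRed2 were seeded at 600 cells/well in Opti-MEM with 2% FBS, pin-dosed and incubated 48 h at 37°C. Acumen cytometry (488 nm) gave the GFP/RFP total-intensity ratio.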
# HTT aggregate: reduces HttQ103-GFP aggregates in PC12 cells. PC12 HttQ103-GFP aggregates, Acumen cytometry, 40 h. Potency, µM (doses to about 46.1 µM), for the others: top-dose activity change, negative = inhibition, actives largely listed as inhibitors. actives 1.1% (n = 220,000). AID 1688; active = well fitted curve in the direction sought with a large enough effect; inconclusive = small, poorly fitted or top-dose-only effect, or another doubt; inactive = no such curve, though single readings can be large; an effect the other way counts as inactive or inconclusive; also: % is scaled to controls: 0 for no effect and ±100 for the full control effect; nearly all actives have a fitted effect of over 60% in size
#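 Using laser scanning cytometry, GFP-positive aggregates were counted after lysis of PC12 cells induced with 100 nM tebufenozide to express HTT exon 1 Q103–GFP. Compounds were tested in titration.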
# HTT ATP protect: cytoprotection in Huntington HTT-Q103 PC12 cell model | actives 0.14% (n = 230,000) | AID 1471 | Potency, µM (top dose mostly 56.4 µM), for the others: cytoprotection (ATP increase), actives largely listed as activators | PC12 HTT-Q103 induced, cytoprotection, ATP luminescence, 40 h; active = well fitted curve in the direction sought with a large enough effect; inconclusive = small, poorly fitted or top-dose-only effect, or another doubt; inactive = no such curve, though single readings can be large; an effect the other way counts as inactive or inconclusive; also: % of control where 0% means no effect; nearly all actives have a fitted effect of over 45% in size
#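 Compounds were screened for protection of PC12 cells against cell death after tebufenozide induction (100 nM final) of mutant Huntingtin exon 1 (Q103) fused to GFP.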
# ALDH1A1 block: inhibitors of human aldehyde dehydrogenase 1A1; Potency, µM (series often up to 75.3 µM), inactives show at the highest dose activity, negative = inhibition, usual class: inhibitors; actives 7.3% (n = 220,000); Purified ALDH1A1, NADH fluorescence, propionaldehyde substrate;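 also: plate controls were no enzyme wells and a reference inhibitor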
# Starred values were filed as active, the others as inactive; ? = inconclusive; . = no result shown; [ ] = dose if it differs, or a comment. Compounds with a hit are over-represented: about 9.2% of the library has one in this group of screens. Unless noted, calls follow the shape of the dose curve; as a rule, active = well fitted inhibition curve with a large enough effect (not every such curve was filed as active); inconclusive = small, poorly fitted or top-dose-only effect, or another doubt; inactive = no such curve, though single readings can be large or run the other way. Potency is read from the fitted curve at half-maximal effect.
SMILES,JMJD2E inh,HPGD block,Lamin A splicing,HTT aggregate,HTT ATP protect,ALDH1A1 block
CCOC(=O)C(=O)Nc1ccc(OCc2ccccc2)cc1,-9%,.,-4%[46 µM],37%[9.22 µM],9%[10 µM],25µM*
O=C(CSc1ncc(CO)n1Cc1ccccc1)Nc1ccc(C(F)(F)F)cc1,.,.,-9%[46 µM],.,.,.
O=C(CSc1nc(C2CCCCC2)nc2ccccc12)NCc1ccc2c(c1)OCO2,-2%,-6%,?,?,18%[10 µM],20%
CN(C)c1ccc(N=Cc2nc(-c3ccccc3)oc2OC(=O)c2cccc(Cl)c2)cc1,3%,?,-9%,?,-4%[10 µM],13µM*
COc1cn(CC(=O)Nc2ccc(C)cc2C)c(CN2CCCCC2)cc1=O,.,.,-9%[46 µM],.,.,.
COc1ccc(NC(=O)C2CCN(S(=O)(=O)c3ccc4[nH]c(=O)ccc4c3)CC2)c(OC)c1,.,.,1%[46 µM],.,.,.
O=[N+]([O-])c1ccc(N/N=C2/CCCCC2c2ccccn2)cc1 (configuration not stated),-29%,-14%,-2%,9%,-2%[10 µM],0.045µM*
N=C(N)SCC(=O)O,.,-12%,.,.,-17%[10 µM],7%[13.5 µM]
CCCC/C=C/C(NC(=O)C(C)(C)C)c1ccccc1 (configuration not stated),3%,-1%,.,.,-53%,4%
Cc1nc(N2CCN(C(=O)COc3ccccc3)CC2)c2c(C)c(C)sc2n1,-12%,?,?,-14%,-29%,11µM*
O=C(c1ccccc1)c1ccc(N2CCOCC2)c(F)c1,-4%,25µM*,2%,-9%,-12%,-2%
O=C1C2CC=CCC2C(=O)N1c1ccc(N2CCN(c3ccccn3)CC2)c([N+](=O)[O-])c1 (configuration not stated),0%,.,.,-21%,-27%,18µM*
O=C(Nc1ccc2c(c1)CCC2)C1CCN(c2c3c(nc4ncnn24)CCC3)CC1,7%,?,?,11µM*,5%[10 µM],16µM*
Cc1cc(N2CCN(c3nc4ccccc4s3)CC2)n2ncnc2n1,4%,-20%,14%,11µM*,-19%,?
COc1cc(COc2cc(N)c(Cl)cc2C(=O)CCC2CCN(CCNS(C)(=O)=O)CC2)cc(OC)c1,9%,-2%,.,.,?,-12%
Clc1cccc(-n2ncc3c(NCCC4=CCCCC4)ncnc32)c1,.,.,-13%[46 µM],.,.,.
C=CCOn1c(=O)c(-c2cc3ccccc3o2)[n+]([O-])c2ccccc21,-2%,.,-13%,2%,-24%,8%
Cc1cccc(OCCN2C(=O)c3ccccc3C2=O)c1,-8%,.,.,-7%,-22%,9%
Cc1cc2cc(CNC(=O)c3ccc(S(=O)(=O)N4CCOCC4)cc3)ccc2n1C,-23%,-13%,-7%,-10%,-13%[10 µM],25µM*
Cc1c(Br)cc(C(=O)NCc2ccco2)c(C)c1C,6%,25µM*,17%,13%,-23%,?
O=[N+]([O-])c1cc(S(=O)(=O)NCCN2CCOCC2)ccc1Sc1nnnn1-c1ccccc1,6%,-8%,?,4.5µM*,24%[10 µM],14µM*
Nc1[nH]c(=O)nc2c1ncn2[C@H]1O[C@@H](CO)[C@@H](O)[C@@H]1O,.,-5%,.,.,-5%[10 µM],2%[13.5 µM]
CCn1cnc2sc(C(=O)N(Cc3ccc(N(C)C)cc3)Cc3ccco3)c(C)c2c1=O,-6%,-14%,?,22%,12%[10 µM],8.9µM*
CC1(C)CC(N(Cc2cccs2)C(=O)c2ccco2)CCO1 (configuration not stated),0%,-7%,-1%,-15%,1%[0.074 µM],10µM*
COc1ccccc1CNc1cc(-c2ccccc2C)ncn1,.,.,?,.,-85%,-5%

# Screening results from PubChem.
